The values that follow come from PubChem BioAssay (NCI).

The panel holds about 83,000 compounds, 20% with a hit somewhere; the sample as a whole holds those more often.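 96-well plates, one dose, 48 hours. Percent growth reported; active if below 10.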 Values without a mark were called inactive. Activity calls are given as the source filed them.

The test relates to HL-60(TB) leukemia. Kind of test: NCI-60 one-dose screen, 48 h (100 = growth as untreated, 0 = no growth, -100 = all killed). Conditions: 10 µM unless noted.
`CCCCCCCCCCCCNC(=O)[C@H]1CSC(c2ccc(OC)c(F)c2)N1` (stereo not given in full): the growth was -70.3% (active).

On to `O=C1CCCCN1CCCCC#Cc1ccccc1C#Cc1ccccn1`, for which the growth is 78.2%.

For the molecule `C=CC(=O)Nc1cccc(Nc2nc(Nc3ccc(N4CCN(C(C)=O)CC4)cc3OC)ncc2C(F)(F)F)c1`, the growth was -25.2% (active).

For `COc1ccc2c(c1)C(=Nc1cc(OC)c(OC)c(OC)c1)C(=O)N2`, the growth was 96.1%.

With `COc1ccc(NC(=O)Nc2ccc(-c3cccnc3)cc2N2CCC(CO)CC2)cc1`, the growth is 88.6%.

As to `FC(F)c1nc2ccccc2n1-c1nc(N2CCOCC2)nc(N2CCOCC2)n1`, the growth is 15.1%.

As to `COc1ccc(C(=O)COc2cccc(/C=C3\CSc4ccccc4C3=O)c2)cc1`, the growth was -55.5% (active).

For `CNC(=O)c1cc(Oc2cccc3nc(NC(=O)Nc4cc(C(F)(F)F)cc(C(F)(F)F)c4)ccc23)ccn1`, the growth was 70.5%.

With `Clc1ccc(N/N=C(\c2ccccc2)c2ccccn2)nc1`, the growth was -28.3% (active).

As to `N#CCc1ncc(-c2ccc(C(F)(F)F)cc2)c(NC2CCCCCC2)n1`, the growth was -28.4% [100 µM] (active).

In the case of `COc1cc(C(=O)C(=O)c2cc(OC)c(O)c(OC)c2)cc(OC)c1O`, the growth was 99.7%.

For the molecule `COc1nc2ccccc2cc1/C=[N+](\[O-])c1ccccc1`, the growth is -18.5% (active).

For the molecule `CCN(CC)N=Nc1nn(C(=O)Nc2ccc(Cc3ccccc3)cc2)c2ccc(Cl)cc12`, the growth is 60.4%.

`OC1(c2ccccc2)c2ccccc2N(c2ccccc2)c2ccc(Cl)cc21` (stereo not given): the growth was -22.2% (active).

Consider `Ic1ccccc1I`, for which the growth was 94.1%.

On to `N#Cc1c(-c2ccc(Cl)cc2)nc(NN=Cc2cccc(Cl)c2)nc1N1CCOCC1`, for which the growth is 71.5%.

With `C#Cc1cccc(Nc2ncnc3cc(NC(=O)CCl)ccc23)c1`, the growth was -41.3% (active).

Take `COc1ccc(C2=C/C(=C\c3ccc(Cl)cc3)C(=O)N2/N=C/c2ccc(Cl)cc2)cc1`: the growth was 102%.

For `COc1cccc2c1O/C(=C\c1ncc([N+](=O)[O-])n1C)C2=O`, the growth is -14.8% (active).

For `Cc1cc2cccnc2c2ncccc12`, the growth is -11.4% (active).

Regarding `Cc1cc(N(CCNc2ccnc3cc(Cl)ccc23)Cc2cccs2)nc(Cl)n1`, the growth is -72.4% (active).

In the case of `O=C(Nc1ccc(Oc2cccc(Cl)c2)c(Cl)c1)c1cccnc1`, the growth is 6.06% (active).

For the molecule `COC(=O)c1[nH]cnc1/N=N/N(C)CCO`, the growth was 86.5%.

In the case of `C=C(CN1CC=CCC1)[C@@H]1CC[C@]2(COC(C)=O)CC[C@]3(C)[C@H](CC[C@@H]4[C@@]5(C)CC[C@H](O)C(C)(C)[C@@H]5CC[C@]43C)[C@@H]12`, the growth was 102%.

As for `BrCc1cccc(C[P+](c2ccccc2)(c2ccccc2)c2ccccc2)c1`, the growth was 12.2%.
